Source: PubChem BioAssay (NCATS)
Inconclusive results are not listed. Active and inactive are the calls of the source. The call rests on the fitted dose curve; in most records, active means well fitted curve in the direction sought with a large enough effect; inconclusive means small, poorly fitted or top-dose-only effect, or another doubt; inactive means no such curve, though single readings can be large; an effect the other way counts as inactive or inconclusive. Numbered stars: 1 amine (or outer) side, 2 acyl side, 3 side chain; on linkers, the order of the positions; unused ones are H or OH. Bridge positions count the residues as written; N and C are the ends. Square brackets hold non-standard residues; d marks the D form. Peptide text beside a SMILES is read from it. I, II: the chains in the order shown. Actinocin(9to1) = Cc1c2oc3c(C)ccc(C(=O)[*:1])c3nc-2c(C(=O)[*:2])c(N)c1=O; NMeV = CN[C@H](C(=O)O)C(C)C; Sar = CNCC(=O)O

How the values were obtained:
[1] = biological target: Protein phosphatase 1D (Homo sapiens) (UniProt O15297); experiment: RapidFire Mass Spectrometry qHTS Assay for Modulators of WT P53-Induced Phosphatase 1 (WIP1) (AID 1347424);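 further: amount of dephosphorylated VEPPL-S-QETFS peptide product formed by WIP1; series mostly up to about 63 µM; plate controls were DMSO wells for no effect and GSK830371 inhibitor control at 10 µM for full effect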
Sequence of Protein phosphatase 1D (Homo sapiens) (O15297 whole entry, looked up): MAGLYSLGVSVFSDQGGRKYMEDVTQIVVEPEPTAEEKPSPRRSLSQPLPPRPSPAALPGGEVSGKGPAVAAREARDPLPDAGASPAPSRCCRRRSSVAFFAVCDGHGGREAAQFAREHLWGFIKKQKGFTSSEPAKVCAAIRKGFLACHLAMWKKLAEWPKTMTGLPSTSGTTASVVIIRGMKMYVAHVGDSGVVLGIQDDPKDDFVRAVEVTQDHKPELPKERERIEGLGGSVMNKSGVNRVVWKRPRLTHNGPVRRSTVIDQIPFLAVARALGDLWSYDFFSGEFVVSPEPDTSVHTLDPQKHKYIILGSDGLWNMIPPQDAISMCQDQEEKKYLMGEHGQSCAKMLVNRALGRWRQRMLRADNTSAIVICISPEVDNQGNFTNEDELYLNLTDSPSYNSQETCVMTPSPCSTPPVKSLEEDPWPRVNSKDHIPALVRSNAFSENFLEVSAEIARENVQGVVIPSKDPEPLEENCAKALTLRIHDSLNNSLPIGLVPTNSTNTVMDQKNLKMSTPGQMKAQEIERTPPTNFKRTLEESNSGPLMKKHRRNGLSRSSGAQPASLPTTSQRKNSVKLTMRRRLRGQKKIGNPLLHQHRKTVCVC
How it was run: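 10 nM WIP1 preincubated with compounds 1 hr at room temperature in pH 7.5 Tris buffer with 30 mM MgCl2, 1 mM TCEP; 2 uM VEPPL-pS-QETFS phosphopeptide for 5 min, formic acid quench; dephosphorylated product quantified by RapidFire MS against labelled standard.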

[2] = biological target: Protein phosphatase 1D (Homo sapiens) (UniProt O15297); experiment: Rhodamine-PBP qHTS Assay for Modulators of WT P53-Induced Phosphatase 1 (WIP1) (AID 1347425); further: % of control where 0% means no effect
How it was run: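 Read-out: Rhodamine-PBP fluorescence (ex 525/em 598 nm) for released Pi, read each minute for 11 min after adding 10 uM VEPPL-pS-QETFS; signal taken as f1 minus pre-substrate f0. Enzyme 5 nM WIP1 with 1 hr room-temperature compound preincubation.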

[3] = Primary qHTS for inhibitors of La Crosse Virus (LACV) - induced cell death in SH-SY5Y cells (AID 1508616);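 further: top concentration of the series differs between compounds; 0% = infected DMSO wells and 100% = uninfected DMSO wells; higher means more rescue of cells from virus-induced death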
How it was run: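 SH-SY5Y cells (6000/well) plated 24 h, then given compounds by pin transfer and LACV at 0.01 MOI for 6 days at 37C. Viability measured by ATPLite luminescence, normalized to infected DMSO and uninfected DMSO.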

[4] = biological target: Calcium and integrin-binding protein 1 (Homo sapiens) (UniProt Q99828); experiment: Primary qHTS for Identification of Calcium Integrin Binding Protein 1 (CIB1) Competitor (AID 1508620);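 further: GST tagged CIB1 binding a fluorescein labelled alphaIIb integrin peptide tracer; top concentration of the series differs between compounds; on the % scale 0 is the no-effect control and ±100 the full control effect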
Sequence of Calcium and integrin-binding protein 1 (Homo sapiens) (Q99828 whole entry, looked up): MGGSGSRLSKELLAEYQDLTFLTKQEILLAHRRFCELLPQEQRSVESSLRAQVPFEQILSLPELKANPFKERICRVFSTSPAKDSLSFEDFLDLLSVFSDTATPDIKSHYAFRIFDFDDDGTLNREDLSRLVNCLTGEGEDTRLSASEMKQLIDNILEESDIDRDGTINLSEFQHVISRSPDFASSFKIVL
How it was run: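 Fluorescence polarization competition: GST-tagged CIB1 (1 uM final) preincubated with compound 15 min at room temperature, then FITC-labelled alphaIIb peptide (100 nM final) added. After 15 min at room temperature, polarization read at Ex 480/Em 540.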

[5] = Counterscreen qHTS for small molecule stabilizers of the endoplasmic reticulum resident proteome: GLuc-NoTag assay (AID 1508627);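 further: SH-SY5Y cells given compound then 100 nM thapsigargin to empty ER calcium; series mostly up to about 76 µM; 0% = thapsigargin alone and -100% = DMSO vehicle control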
How it was run: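 SH-SY5Y cells stably expressing constitutively secreted GLuc without SERCaMP tag, exposed to compound for 19 hr, then to 100 nM thapsigargin for 4 hr at 37C. Medium luciferase was read by coelenterazine luminescence without lysis.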

CCOC(=O)n1ccn(C)c1=S
inactive: Potency [1] | outcome [2] | Potency [3] | Potency [4]

CC(=O)Oc1ccc(C(c2ccc(OC(C)=O)cc2)c2ccccn2)cc1
inactive: Potency [1] | outcome [2] | Potency [3] | Potency [4]

CC(C)COC(=O)c1ccc(N)cc1
inactive: Potency [1] | outcome [2] | Potency [3] | Potency [4]

NCCCC[C@H](N[C@@H](CCc1ccccc1)C(=O)O)C(=O)N1CCC[C@H]1C(=O)O
inactive: Potency [1] | outcome [2] | Potency [3] | Potency [4]

COc1ccc(C2C(=O)c3ccccc3C2=O)cc1
inactive: Potency [1] | outcome [2] | Potency [3] | Potency [4]

CO/N=C1\CN(c2nc3c(cc2F)c(=O)c(C(=O)O)cn3C2CC2)CC1CN (configuration not stated)
inactive: Potency [1] | outcome [2] | Potency [3] | Potency [4]

CN(C)CCCOc1nn(Cc2ccccc2)c2ccccc12
inactive: Potency [1] | outcome [2] | Potency [3] | Potency [4]

O=C1OC(c2ccc(O)cc2)(c2ccc(O)cc2)c2ccccc21
inactive: Potency [1] | outcome [2] | Potency [3] | Potency [4]

O=C(Nc1ccc(Cl)c(Cl)c1)C1CC1
inactive: Potency [1] | outcome [2] | Potency [3] | Potency [4]

CCn1cc(C(=O)O)c(=O)c2cnc(N3CCCC3)nc21
inactive: activity change, negative = inhibition [1] -0.783% [at 12.6 µM] | activity change, negative = inhibition [2] -2.4% [at 11.5 µM] | activity change [3] -0.143% [at 0.858 µM] | Potency [4]

C=C1C(=C/C=C2\CCC[C@]3(C)[C@@H]([C@H](C)/C=C/[C@@H](O)C4CC4)CC[C@@H]23)C[C@@H](O)C[C@@H]1O
inactive: Potency [1] | outcome [2] | Potency [3] | Potency [4]

O=C(COc1ccc(Cl)cc1)N1CCN(Cc2ccc3c(c2)OCO3)CC1
inactive: Potency [1] | outcome [2] | Potency [3] | Potency [4]

C=C1C[C@H]2[C@@H]3C=C(C)C4=CC(=O)CC[C@]4(C)[C@H]3CC[C@]2(C)[C@@]1(OC(C)=O)C(C)=O
inactive: Potency [1] | outcome [2] | Potency [3] | Potency [4]

CC1(C)O[C@@H]2C[C@H]3[C@@H]4C[C@H](F)C5=CC(=O)CC[C@]5(C)[C@H]4[C@@H](O)C[C@]3(C)[C@]2(C(=O)CO)O1
inactive: Potency [1] | outcome [2] | Potency [3] | Potency [4]

Cc1c(C)n(CCN(C)C)c2ccc(C(=O)OCCN(C)C)cc12
inactive: Potency [1] | outcome [2] | Potency [3] | Potency [4]

CCN(CC)CCOc1ccc(C(O)(Cc2ccc(Cl)cc2)c2ccc(C)cc2)cc1 (configuration not stated)
inactive: Potency [1] | outcome [2] | Potency [3] | Potency [4]

CC(=O)O[C@]1(C(C)=O)CC[C@H]2[C@@H]3C[C@H](C)C4=CC(=O)CC[C@]4(C)[C@H]3CC[C@@]21C
inactive: Potency [1] | outcome [2] | Potency [3] | Potency [4]

Cc1c2oc3c(C)ccc(C(=O)N[C@@H]4C(=O)N[C@H](C(C)C)C(=O)N5CCC[C@H]5C(=O)N(C)CC(=O)N(C)[C@@H](C(C)C)C(=O)O[C@@H]4C)c3nc-2c(C(=O)N[C@@H]2C(=O)N[C@H](C(C)C)C(=O)N3CCC[C@H]3C(=O)N(C)CC(=O)N(C)[C@@H](C(C)C)C(=O)O[C@@H]2C)c(N)c1=O (I: T[dV]P[Sar][NMeV] / II: T[dV]P[Sar][NMeV]; ester I:1-I:C, II:1-II:C; linker I:N-II:N via Actinocin(9to1))
inactive: Potency [1] | outcome [2] | Potency [3] | Potency [4]

CCN(CC)C(=O)N1CCN(C)CC1
inactive: Potency [1] | outcome [2] | Potency [3] | Potency [4]

CC(C)(C(=O)c1cccnc1)c1cccnc1
inactive: Potency [1] | outcome [2] | Potency [3] | Potency [4]

O=C1OC2(c3ccc(O)cc3Oc3cc(O)ccc32)c2ccccc21
inactive: Potency [1] | outcome [2] | Potency [3] | Potency [4]

CCN(CCCc1ccccc1)CCCc1ccccc1
inactive: Potency [1] | outcome [2] | Potency [3] | Potency [4]

CC(Cc1ccccc1)(NC(=O)CN)c1ccccc1 (configuration not stated)
inactive: Potency [1] | outcome [2] | Potency [3] | Potency [4]

NC(=O)C(=O)N/N=C/c1ccc([N+](=O)[O-])o1
inactive: Potency [1] | outcome [2] | Potency [3] | Potency [4]

COc1cc2c(cc1OC)C(=O)C(CC1CCN(Cc3ccccc3)CC1)C2 (configuration not stated)
inactive: Potency [1] | outcome [2] | Potency [3] | Potency [4]

CC(=O)c1ccc2c(c1)N(CCCN1CCC(CCO)CC1)c1ccccc1S2
inactive: Potency [1] | outcome [2] | Potency [3] | outcome [5]

Oc1c(I)cc(I)c2cccnc12
inactive: Potency [1] | outcome [2] | Potency [4]

CN(C)CCOc1ccccc1Cc1ccccc1
inactive: Potency [1] | outcome [2] | Potency [3] | Potency [4]

COc1c(C)c2c(c(O)c1C/C=C(\C)CCC(=O)O)C(=O)OC2
inactive: Potency [1] | outcome [2] | Potency [4]

CC(C)(Oc1ccc(Cl)cc1)C(=O)O
inactive: Potency [1] | outcome [2] | Potency [3] | Potency [4]

CC(C)NC[C@@H](O)COc1cccc2ccccc12
inactive: Potency [1] | outcome [2] | Potency [3] | Potency [4]
